Structures are written as SMILES. Results filed as inconclusive are left out. Activity calls are given as the source filed them. Calls follow the shape of the dose curve; as a rule, active = well fitted cell-killing curve with a large enough effect in the repeat runs; inconclusive = weak or mixed curves, or effect the other way; inactive = flat fitted curve, though single readings scatter.

This assay can be described thus: qHTS assay to identify small molecule antagonists of the estrogen receptor alpha (ER-alpha) signaling pathway using the BG1 cell line in the presence of 0.1 nM 17-beta-estradiol - cell viability counter screen (AID 1259241). Also: nearly all actives have a fitted effect of over 40% in size. The settings on record: VM7Luc4E2 (BG1) viability, CellTiter-Fluor protease, 22 h, 0.1 nM estradiol agonist added; series mostly up to 92.4 µM. The source says: National Center for Advancing Translational Sciences [NCATS]
NIH Chemical Genomics Center [NCGC]
U.S. Environmental Protection Agency [EPA]
National Institutes of Environmental Health Sciences [NIEHS]
National Toxicology Program [NTP]
U.S. Food and Drug Administration [FDA]
Estrogen receptor (ER), a member of the nuclear hormone receptor plays an important role in development, metabolic homeostasis and reproduction. Two subtypes of ER, ER-alpha and ER-beta, have similar expression patterns with some uniqueness in both types. Endocrine disrupting chemicals (EDCs) and their interactions with steroid hormone receptors like ER causes disruption of normal endocrine function. Therefore, it is important to understand the effect of environmental chemicals in ER signaling pathway. For identifying ER antagonists, VM7Luc4E2 cell line was used to screen against Tox21 compound libraries.
VM7Luc4E2 cell line (provided by Denison MS, University of California) endogenously express full-length ER-alpha and is stably transfected with a plasmid containing four estrogen responsive elements (ERE) upstream of a luciferase reporter gene. The current screening for identification of ER-alpha inhibitors against Tox21 compound libraries used lower concentration (0.1 nM) of 17beta-Estradiol as a stimulator. The cytotoxicity of the Tox21 compound libraries against VM7Luc4E2 cell line was tested by measuring live-cell protease activity using CellTiter-Fluor assay in the same wells.
Tox21 Assay Protocol Summary:
VM7Luc4E2 cells were cultured in phenol red free assay medium containing 10% charcoal stripped FBS for 5 days prior to the assay. The cells were dispensed at 4,000 cells/well in 4 uL of assay medium into white wall/solid-bottom 1536-well plates (Corning Life Sciences, Corning, NY) using a Multidrop Combi (ThermoFisher Scientific, Waltham, MA) dispenser. After the assay plates were incubated at 37C and 5% CO2 for 24 hr, 23 nL of compounds dissolved in DMSO, positive controls or DMSO only was transferred to the assay plates by a Pintool station (Kalypsys, San Diego, CA). The transfer of compounds was followed by the addition of 1 uL of 0.1 nM (final concentration) agonist (17beta-Estradiol)/assay medium using a Flying Reagent Dispenser (FRD, Aurora Discovery, San Diego, CA). The plates were incubated at 37C and 5% CO2 for 22 hr. For cytotoxicity assay, 1 uL of CellTiter-Fluor reagent (Promega Corporation, Madison, WI) was added to each well using the FRD and after 30 min incubation at 37C and 5% CO2, The fluorescence intensity was measured using ViewLux plate reader (PerkinElmer, Shelton, CT).
On the technique in general: In qHTS, concentration-response curves come from the screen itself.
Turning to `CCOC(=O)C(SP(=S)(OC)OC)c1ccccc1` (stereo not given), the result was inactive.

Consider `CC(C)(C)C(=O)Cl`, for which the result was inactive.

On to `C=CCN1CC[C@]23CCCC[C@H]2[C@H]1Cc1ccc(O)cc13`, for which the outcome was inactive.

Consider `CC(C)(C)c1cc(O)ccc1O`, for which the result was inactive.

Consider `CCOC(=O)COc1ccc(Cl)cc1Cl`, for which the outcome was inactive.

For `COP(=O)(OC)O/C(C)=C/C(=O)N(C)C`, the result was inactive.

As for `CN(C)CCc1c[nH]c2cccc(OP(=O)(O)O)c12`, the result was inactive.

Take `C=CC1(C)OC(=O)N(c2cc(Cl)cc(Cl)c2)C1=O` (stereo not given): the result was inactive.

Turning to `O=[N+]([O-])CCO`, the outcome was inactive.

Take `CC(C)(O)C(Cl)(Cl)Cl`: the outcome was inactive.

In the case of `O=CCCl`, the outcome was inactive.

As for `CNC(=O)O/N=C(/CSC)C(C)(C)C`, the outcome was inactive.

In the case of `CC(C)NCC(O)c1ccc([N+](=O)[O-])cc1` (stereo not given), the outcome was inactive.

Take `CCNP(=S)(OC)O/C(C)=C/C(=O)OC(C)C` (stereo not given): the outcome was inactive.

As to `O=C(Cl)/C=C/C(=O)Cl`, the result was inactive.

As to `Nc1c(Cl)c(F)nc(OCC(=O)O)c1Cl`, the result was inactive.

In the case of `CC(C)(C)NC[C@H](O)c1ccc(O)cc1Cl`, the result was inactive.

For `CCN[C@@H](C)Cc1ccccc1`, the result was inactive.

With `O=C1CCCCC1Cl` (stereo not given), the outcome was inactive.

Regarding `O=C(NC(=O)c1c(F)cccc1F)Nc1cc(Cl)c(F)c(Cl)c1F`, the outcome was inactive.

As to `O=C(Cl)OCc1ccccc1`, the result was inactive.

For the compound `CCCCS(=O)(=O)Cl`, the result was inactive.

As to `COP(=O)(O)OC`, the result was inactive.

On to `CC(=NC#N)N(C)Cc1ccc(Cl)nc1`, for which the outcome was inactive.

`C#CC(C)(C)O`: the outcome was inactive.

As for `ClCOCCl`, the outcome was inactive.

For the compound `CCCN1CCC[C@@H]2Cc3nc(N)ncc3C[C@H]21`, the outcome was inactive.

On to `c1cncc([C@@H]2CCCCN2)c1`, for which the outcome was inactive.

Turning to `ClCC1CO1` (stereo not given), the outcome was inactive.

For `CCOC(=O)Nc1cccc(OC(=O)Nc2ccccc2)c1`, the result was inactive.

As for `O=P(O)(O)CN(CP(=O)(O)O)CP(=O)(O)O`, the outcome was inactive.

For the compound `CC(C)c1ccc(O)cc1`, the result was inactive.

In the case of `CCCN1CCC[C@@H]2Cc3[nH]ncc3C[C@H]21`, the outcome was inactive.

In the case of `CN1COCN(Cc2cnc(Cl)s2)/C1=N\[N+](=O)[O-]`, the outcome was inactive.

On to `CCOC(=O)CC(SP(=S)(OC)OC)C(=O)OCC` (stereo not given), for which the outcome was inactive.

On to `CCCCOC(C)=O`, for which the result was inactive.

`C=C1CC[C@@]2(O)[C@H]3Cc4ccc(O)c5c4[C@@]2(CCN3CC2CC2)[C@H]1O5`: the result was inactive.

For the compound `CON(C)C(=O)Nc1ccc(Br)c(Cl)c1`, the outcome was inactive.

As to `CCSC(=O)Cl`, the outcome was inactive.

For `CC[C@H](N)c1ccccc1`, the result was inactive.

These data come from PubChem BioAssay (Tox21).
